Laboratory results: the supplement of paper PMC10646978
± gives the standard deviation.

Experiments:
Conditions in all cases: modulator concentration 10 µM
[1] = test system: RAW-Dual (murine macrophage reporter line); assay: NF-kB reporter (SEAP) activity fold change vs agonist alone; higher = enhanced NF-kB activity
In short: (§1)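 RAW-Dual murine macrophage reporter cells were plated at 50 000 per well in 384-well plates, pin-transferred compound to 10 μM final, and pre-incubated for 1 hour at 37 °C before a PRR agonist was added and the cells incubated overnight. NF-κB activity was read from supernatant SEAP with QUANTI-Blue at 620 nm absorbance, and IRF activity from Lucia luciferase with QUANTI-Luc by luminescence. Each signal was expressed as fold change by dividing by the mean agonist-only control on the same plate. Two replicate plates were averaged, with errors obtained by propagation.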

[2] = test system: RAW-Dual (murine macrophage reporter line); assay: IRF reporter (Lucia luciferase) activity fold change vs agonist alone; higher = enhanced IRF activity
In short: as §1

[3] = test system: RAW-Dual (murine macrophage reporter line); assay: viability score (confluency relative to resting cells, overnight) (fraction); higher = more viable, active = viable (0.7 or more)
In short: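 Two confluency masks, generated with IncuCyte software over all imaged wells, were applied to IncuCyte images of RAW-Dual macrophages. The cells, in 384-well plates, had been exposed overnight to 10 μM final compound. The viability score is confluency as a fraction of resting cells, and a compound met the cutoff only with both masks above 70% of resting cells.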

[4] = agonist: CpG ODN 1826 0.5 ug/mL

SMILES	NF-kB reporter [1, 4]	NF-kB reporter ([1]; agonist: LPS 0.1 ug/mL)	NF-kB reporter ([1]; agonist: MPLA […])	IRF reporter ([2]; agonist: 3'3'-cGAMP 10 ug/mL)	IRF reporter ([2]; agonist: LPS 0.1 ug/mL)	IRF reporter ([2]; agonist: MPLA […])	viability score [3]
O=C(CCC(=O)OCC(=O)c1cccs1)Nc1ccc(Oc2ccccc2)cc1	0.756 ± 0.064	0.842 ± 0.054	1.04 ± 0.12	0.995 ± 0.05	1.22 ± 0.085	1.38 ± 0.13	1 (active)
O=C(O)C(=O)O.c1ccc(SCCc2ccncc2)cc1	1.06 ± 0.12	1.04 ± 0.076	1 ± 0.056	1.05 ± 0.24	1.07 ± 0.09	1.19 ± 0.17	1 (active)
COCCOC(=O)C1=C(C)NC(=S)NC1c1ccccc1OC (configuration not stated)	1.03 ± 0.098	0.995 ± 0.056	0.956 ± 0.11	0.964 ± 0.039	1.38 ± 0.095	1.19 ± 0.22	1.01 (active)
O=C1c2ccccc2C(=O)C1c1ccccc1	1.36 ± 0.21	1.01 ± 0.085	1.32 ± 0.15	0.856 ± 0.03	1.18 ± 0.1	0.968 ± 0.14	0.996 (active)
CN(C)c1ccc(O)c2c1C[C@H]1C[C@H]3[C@H](N(C)C)C(O)=C(C(N)=O)C(=O)[C@@]3(O)C(O)=C1C2=O.Cl	0.96 ± 0.072	0.927 ± 0.052	0.959 ± 0.03	1.36 ± 0.37	1.04 ± 0.14	1.09 ± 0.17	0.999 (active)
COc1ccc(C(C)=NNC(=O)Nc2ccccc2)c(OC)c1	0.92 ± 0.083	0.865 ± 0.092	0.932 ± 0.088	1.02 ± 0.063	1.26 ± 0.2	1.4 ± 0.27	1.01 (active)
O=C(OCCN1CCOCC1)c1ccc(O)cc1O	1.21 ± 0.12	1.06 ± 0.1	1.06 ± 0.056	1.05 ± 0.14	0.972 ± 0.044	0.856 ± 0.076	0.999 (active)
O=[N+]([O-])c1ccc2nc(Cl)sc2c1	1.71 ± 0.13	0.49 ± 0.039	0.338 ± 0.032	0.159 ± 0.02	0.223 ± 0.083	0.0921 ± 0.025	0.638 (inactive)
CCOC(=O)C1=C(C)NC(C)=C(C(=O)OCC)C1c1cc(Cl)cc(Cl)c1OC	0.478 ± 0.064	0.44 ± 0.037	1.05 ± 0.1	1.07 ± 0.16	0.852 ± 0.039	2.23 ± 0.43	0.216 (inactive)
CC(=O)n1cc(C=C(C)[N+](=O)[O-])c2ccccc21	1.07 ± 0.091	0.607 ± 0.079	0.419 ± 0.055	0.445 ± 0.015	0.297 ± 0.11	0.183 ± 0.067	0.861 (active)
O=C(O)C=C(CC(=O)O)C(=O)O	1.02 ± 0.084	1.05 ± 0.074	0.946 ± 0.021	0.996 ± 0.12	0.971 ± 0.038	0.983 ± 0.092	1 (active)
O=C(CSC1CC(=O)N(c2ccc(C(=O)O)cc2)C1=O)Nc1ccc(Cl)cc1 (configuration not stated)	0.921 ± 0.11	0.931 ± 0.16	1.05 ± 0.046	0.396 ± 0.085	0.99 ± 0.045	0.982 ± 0.12	1 (active)
Cc1oncc1C(=O)Nc1ccc(C(F)(F)F)cc1	2.06 ± 0.4	1.1 ± 0.16	1.09 ± 0.071	1.31 ± 0.045	1.12 ± 0.29	2.03 ± 0.2	0.357 (inactive)
C=CC(=O)Nc1cccc(Nc2nc(Nc3ccc(N4CCN(C(C)=O)CC4)cc3OC)ncc2C(F)(F)F)c1	0.634 ± 0.16	0.662 ± 0.035	0.977 ± 0.086	0.0805 ± 0.0073	0.438 ± 0.14	0.406 ± 0.04	0.926 (active)
Cc1[nH]c2ccc(Br)cc2c(=O)c1CN1CCOCC1	1.06 ± 0.062	0.995 ± 0.11	0.972 ± 0.027	1.01 ± 0.073	0.973 ± 0.1	0.937 ± 0.16	0.995 (active)
CNS(=O)(=O)C[C@H]1CC[C@H](N(C)c2ncnc3[nH]ccc23)CC1.O=C(O)/C=C\C(=O)O	0.179 ± 0.044	0.0999 ± 0.005	0.414 ± 0.033	0.0771 ± 0.0033	0.269 ± 0.029	0.376 ± 0.056	0.997 (active)
CCN(CC)S(=O)(=O)c1ccc(C(=O)Nc2cc(C)nn2-c2nc(C)c(C)c(=O)[nH]2)cc1	0.153 ± 0.012	0.267 ± 0.065	0.434 ± 0.015	0.883 ± 0.05	0.957 ± 0.099	0.994 ± 0.086	0.99 (active)
CN(C)CCCN1c2ccccc2CCc2ccccc21.Cl	0.827 ± 0.069	1.04 ± 0.1	1.2 ± 0.07	0.737 ± 0.043	0.935 ± 0.089	0.824 ± 0.093	0.883 (active)
CCOc1ccccc1OCCCCOc1ccc(I)cc1	1.12 ± 0.18	1 ± 0.12	0.937 ± 0.11	0.967 ± 0.025	0.994 ± 0.098	1.18 ± 0.17	1 (active)
CCOC(=O)Cc1nnnn1C	0.888 ± 0.27	1.02 ± 0.11	1.01 ± 0.14	1 ± 0.026	1.14 ± 0.15	1.17 ± 0.13	1 (active)
CC(C)(Oc1ccc(CCNC(=O)c2ccc(-c3ccc(Cl)cc3)o2)cc1)C(=O)O	1.09 ± 0.087	1.03 ± 0.078	0.976 ± 0.062	0.942 ± 0.067	1.39 ± 0.22	1.08 ± 0.1	1.01 (active)
Cc1ccc(NC(Nc2ccc(C)cc2)=C(C(Cl)=C(Cl)Cl)[N+](=O)[O-])cc1	1.01 ± 0.17	0.881 ± 0.07	1.18 ± 0.36	0.264 ± 0.01	1.29 ± 0.14	1.33 ± 0.16	0.998 (active)
CN(C)CCCN1c2ccccc2Sc2ccc(Cl)cc21 [Prestw-64]	0.227 ± 0.066	1.1 ± 0.059	1.94 ± 0.12	0.71 ± 0.037	2.26 ± 0.33	2.24 ± 0.35	0.634 (inactive)
CC1CCC2C(C)(CO)C(O)CCC2(C)C12CCC(CO)(CCO)O2 (configuration not stated)	0.983 ± 0.073	0.945 ± 0.049	1.02 ± 0.033	0.99 ± 0.11	0.949 ± 0.048	0.952 ± 0.076	1 (active)
Cc1c(OCC(=O)OC(C)C)ccc2c3c(c(=O)oc12)CCCC3	0.794 ± 0.063	0.883 ± 0.14	1.21 ± 0.12	0.949 ± 0.086	1.49 ± 0.095	1.71 ± 0.24	1.01 (active)
CC(=NNC(N)=S)C1=CC(C)(C)CCC1	0.744 ± 0.061	0.985 ± 0.062	1.06 ± 0.13	0.462 ± 0.012	1.17 ± 0.19	0.978 ± 0.2	1.01 (active)
